Screening data: PubChem BioAssay, The Scripps Research Institute Molecular Screening Center
Most compounds without a hit are left out; they make up all but 4.1% or so of the library.
ssDAF-12 act: activators of S. stercoralis DAF-12 nuclear receptor. HEK293 ssDAF-12/GRIP1 lit1-tk-luc reporter, luminescence; % of 3 µM dafachronic acid response. activation, % at 6.8 µM. hit rate 1% among 370,000. AID 652126;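 active = activation above the mean over all tested compounds plus 3 SD, cut at about 0.9% in these data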;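 note: 0% = DMSO-only wells and 100% = 3 µM delta7-dafachronic acid wells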
hgDAF-12 ag: agonists of H. glycines DAF-12 nuclear receptor; hit rate 1.8% among 370,000; AID 687014; activation, % at 6.8 µM; HEK293 GAL4-hgDAF12 UAS-luciferase reporter, agonist luminescence; normalized to butyrate control;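 active = activation above a cutoff set at the mean of all screened compounds plus 3 SD, cut at about 10% in these data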;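 note: 0% = DMSO wells and 100% = sodium butyrate wells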
DAX1 inh-1: inhibitors of human orphan nuclear receptor DAX1 (NR0B1); HEK293 Gal4-DAX1 luciferase reporter, luminescence; P51843; hit rate 0.99% among 340,000; inhibition, % at 6.75 µM;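 active = inhibition above the mean over all tested compounds plus 3 SD, cut at about 4.2% in these data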;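 note: 0% = DAX1-transfected cells with DMSO and 100% = empty-vector control cells with DMSO; inhibition shows as a rise in luminescence from relieved DAX1 repression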
Target sequence (P51843 207-470 limits assumed): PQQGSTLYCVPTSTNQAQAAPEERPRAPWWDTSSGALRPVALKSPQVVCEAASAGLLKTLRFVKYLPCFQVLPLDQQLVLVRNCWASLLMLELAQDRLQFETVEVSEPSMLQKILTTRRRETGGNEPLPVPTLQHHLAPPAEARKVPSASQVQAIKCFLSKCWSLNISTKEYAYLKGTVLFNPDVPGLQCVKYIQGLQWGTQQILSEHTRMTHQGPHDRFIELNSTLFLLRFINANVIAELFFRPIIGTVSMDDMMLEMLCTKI
hcDAF-12 act: H. contortus DAF-12 activation, primary screen; hit rate 1.4% among 370,000; HEK293 hcDAF-12 lit1-tk-luc reporter, luminescence; 0% DMSO, 100% Δ7-dafachronic acid; activation, % at 6.8 µM;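 active = activation above the mean of all tested compounds plus 3 SD, cut at about 5.5% in these data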;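 note: 100% = response to 3 µM Δ7-dafachronic acid high control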
DAX1 inh-2: inhibitors of DAX1 repression of SF-1 activated StAR promoter; HEK293T StAR-luciferase reporter, SF-1/DAX-1 repression relief; inhibition, % at 6.8 µM; hit rate 1.1% among 370,000;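 active = inhibition above the mean over all tested compounds plus 3 SD, cut at about 3.6% in these data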;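 note: 0% = DAX-1 cells with DMSO and 100% = cells lacking DAX-1 with DMSO; higher inhibition means more luminescence from relief of DAX-1 repression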
* hit, by the source's call; x = no result given; ! = a repeat was not active.

SMILES	ssDAF-12 act	hgDAF-12 ag	DAX1 inh-1	hcDAF-12 act	DAX1 inh-2
CC(C)CN1C(=O)[C@]2(CC(=O)N(C)C2c2ccccc2)c2cc(-n3cc(CCCC#N)nn3)ccc21 (stereo partly specified)	-1	0	x	3	0
O=C(O)c1ccc2cccnc2n1	1.3*	1	-1	0	-1
CC(=O)Nc1ccc(NC(=O)c2csc([C@H]3C[C@H](O)[C@@H](CO)O3)n2)cc1	-1	-1	x	0	0
CC(=O)Nc1cccc(/C(C)=N/NC(=O)c2ccc(NS(=O)(=O)c3cccs3)cc2)c1	-1	3	1	0	1
Cc1cccc(OCC(=O)N/N=C/c2ccc3c(c2)OCO3)c1	1.2*	1	-1	0	0
O=C(NC1CCCCCCC1)c1ccc2c(c1)OCO2	1.1*	10	1	5	3
Cc1nc2cc(C(=O)N3CCN(C(=O)OCc4ccccc4)CC3)ccc2n1C1CCCC1	-2	-2	x	-2	0
COc1ccc(N2CCN(CCNS(=O)(=O)c3ccc(Br)s3)CC2)cc1	-2	3	x	-2	-2
COCC(=O)OC/C(O)=C(\C#N)c1nc2ccccc2[nH]1	-2	-4	4.7*	-2	-2
COC(=O)c1cc(=O)n(Cc2ccc(F)cc2)c(=NCc2ccc(F)cc2)s1	1.4*	8	-1	-1	2
CCc1ccc(NC(=O)Nc2ccc3c(c2)CCC3)cc1	-1	4	0	0	3.7*
O=C(O)c1cc([N+](=O)[O-])ccc1Nc1ccccc1	-1	-3	4.3*	-3	0
COc1ccc(C2Nc3cccc4cccc(c34)N2)cc1	0	6	0	5	0
CCN(CC)c1ccc(/C=N/N=C(c2ccccc2)c2ccccc2)c(O)c1	-2	-1	0	-2	-1
CN(C)CCCN=Cc1c(-c2ccccc2)[nH]n(-c2nc3ccccc3s2)c1=O	-2	1	0	-4	0
N#Cc1ccc(NC(=O)OC2CC3CC2[C@H]2CCCCN2[C@H]3Cc2ccccc2)cc1 (stereo partly specified)	0	0	x	-2	-1
COC(=O)C[C@H]1CC[C@@H]2[C@@H](COc3ccc(NC(=O)C4CCCCC4)cc3C(=O)N2C)O1	-1	10	x	-2	0
OCC(O)/C=N/Nc1nc2ccccc2s1 (stereo unspecified)	-1	4	0	4	0
Cc1ccc2c(C)c(C(=O)N(C)C(C)c3ccon3)oc2c1C (stereo unspecified)	0	6	2	1	4.2*
O=C(NCc1ccccc1)C(c1ccncc1)n1c(=O)c(-c2cc3ccccc3[nH]2)nc2ccccc21 (stereo unspecified)	2.7*	9	x	5.7*	3
Cc1ccccc1NC(=O)COC(=O)/C=C/c1cn(-c2ccccc2)nc1-c1cccnc1	1.1*	0	0	0	0
O=C(C1CCCN1S(=O)(=O)c1ccc([N+](=O)[O-])cc1)N1CCN(c2ccccc2)CC1 (stereo unspecified)	0	2	x	-4	1
CC(=O)CC[C@H]1CC[C@]2(CCCN(C(=O)c3ccno3)C2)O1	-1	-1	x	-2	-1
O=C(Nc1ccccc1C(F)(F)F)NC1(C(=O)N2CCOCC2)CCCCC1	0	2	0	5.7*	2
COc1ccc(S(=O)(=O)Cc2ccc(C(=O)NCCCN3CCc4ccccc4C3)o2)cc1	3.5*	3	2	5.8*	0
SMILES	ssDAF-12 act	hgDAF-12 ag	DAX1 inh-1	hcDAF-12 act	DAX1 inh-2
Cc1ccc(NC(=O)c2ncn(CCCNCC3CCCCC3)n2)cc1C	0	7	0	-1	3.9*
Cc1nn2c(-c3ccncc3)ccnc2c1Cl	-1	12*	0	0	0
CCCCN1CCS(=O)(=O)N(Cc2cn(Cc3cccc(Cl)c3)nn2)C(C(=O)OC)C1 (stereo unspecified)	-1	0	x	-2	-1
COc1ccc(Nc2nc(N)nc(CSC(=S)N3CCN(C)CC3)n2)cc1	5.4*	4	2	0	-1
Cc1nn(-c2nc3ccccc3s2)c(N)c1-c1ccc(Cl)cc1	0	2	1	-2	0
FC(F)(F)Oc1ccc(Cn2ccc3ccc(-c4ccc5ccn(Cc6ccc(OC(F)(F)F)cc6)c5c4)cc32)cc1	-1	5	x	1	0
CC1CCc2nn(CC(=O)N3CCc4ccccc43)cc2C1 (stereo unspecified)	0	3	4.6*	3	1
CN1N=C(/C=C/c2ccccc2)CCC1=O	-1	3	1	1	2
CCN(C(=O)COC(=O)c1ccc2c(c1)OCO2)c1c(N)n(Cc2ccccc2)c(=O)[nH]c1=O	-1	-1	0	-2	-1
CCN(CC)CCn1c(C)nc2ccccc21	-1	5	4.3*	0	0
COc1cc(OC)c(C(=O)O/N=C(\N)c2ccccn2)cc1OC	-1	2	1	-2	0
CN[C@H]1C[C@H]2c3[nH]c4c(-c5cccc(C)c5)cccc4c3CCN2C(=O)[C@H]1[C@H](C)O	-1	-1	x	2	1
CC1=CC(=O)C(C(C)C)=C/C1=N\OC(=O)c1cccc2nc(C)oc12	0	-2	1	5.7*	0
Cc1ccc(Cc2nc(-c3cccnc3)no2)cc1	0	3	1	-2	-1
C=CCN1C[C@@H](COCc2ccccc2)Oc2cccc(F)c2S1(=O)=O	-2	4	x	-2	-1
Cc1cc(=O)oc2cc(OC(C)C(=O)NCC3CCC(C(=O)O)CC3)ccc12 (stereo unspecified)	-1	-3	3	0	0
COC(=O)c1cc(=O)n(Cc2ccc3c(c2)OCO3)c(=Nc2ccc(F)cc2)s1	-1	2	1	1	1
O=C(NC1CCCC1)C(C1CC1)n1c(C2CC2)nc2ccccc21 (stereo unspecified)	1.6*	5	x	1	2
Cc1noc(/C=C/Nc2ccc(F)cc2F)c1[N+](=O)[O-]	1	12*	4	2	3
COc1ccc(/C=C2\SC(=O)N(CCC(=O)N3CCCCC3)C2=O)cc1OC	-1	-1	5.8*	-1	0
COc1cccc(-c2nc(N3CC(C)CC(C)C3)c3ccccc3n2)c1O (stereo unspecified)	0	0	0	5.9*	0
CCN(CC)S(=O)(=O)c1ccc(C)c(NC(=O)COC(=O)CN2C(=O)NC(C)(C)C2=O)c1	0.9*	-2	1	0	0
COc1ccc(OC)c(NC(=O)Nc2ccc3c(c2)CCC3)c1	0	1	-1	-3	-1
Cn1c(=O)n(C)c2cc(/C=N/NC(=O)c3ccc(Cl)cc3)ccc21	-1	1	4.6*	0	0
COc1ccc(C(=O)Nc2nnc(Cc3ccc(OC)c(OC)c3)s2)c(OC)c1	-2	0	-1	-2	-2
COc1ccc2oc(C(=O)OCC(=O)N3CCCCC3)c(C)c2c1	1	3	4.9*	0	2
COc1ccc(Oc2ccc(/C=N/NC(=O)c3cccnc3)cc2[N+](=O)[O-])cc1	-2	2	4.6*	-2	0
Cc1ccc2[nH]c(O)c(N=O)c2c1	0	0	4.9*	1	0
